# Results filed as inconclusive are left out. A call without a number means that no potency is given here. Active and inactive are the calls of the source. Calls follow the shape of the dose curve; as a rule, active = well fitted inhibition curve with a large enough effect; inconclusive = small, poorly fitted or top-dose-only effect; inactive = flat fitted curve, though single readings scatter.
# Legend:
# Test in all cases: qHTS profiling for inhibitors of Plasmodium falciparum proliferation (AID 504749); also: nearly all actives have a fitted effect of over 60% in size
# Settings in all cases: P. falciparum in erythrocytes, SYBR Green DNA, 72 h; series mostly up to 28.7 µM
# [1] = tested on: CP315
# Outline: (§1)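 SYBR Green fluorescence of parasite DNA, read after lysis and overnight dark incubation, measured growth over 72 h in erythrocyte culture at 0.3% parasitemia and 2.5% hematocrit. Data normalised to DMSO and 0.29 uM artemisinin, with plate-drift correction.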
# [2] = tested on: CP325
# Outline: as §1
# [3] = tested on: CP329
# Outline: as §1
# [4] = tested on: CP335
# Outline: as §1
# [5] = tested on: DFO2036
# Outline: as §1
# [6] = tested on: DIV14
# Outline: as §1
# [7] = tested on: DIV17
# Outline: as §1
# [8] = tested on: DIV30
# Outline: as §1
# [9] = tested on: Dd2
# Outline: as §1
# [10] = tested on: ECU
# Outline: as §1
# [11] = tested on: FAB9
# Outline: as §1
# [12] = tested on: GB4
# Outline: as §1
# [13] = tested on: HB3
# Outline: as §1
# [14] = tested on: ICS
# Outline: as §1
# [15] = tested on: JCK
# Outline: as §1
# [16] = tested on: N140
# Outline: as §1
# [17] = tested on: P93_24
# Outline: as §1
# [18] = tested on: P94_40
# Outline: as §1
# [19] = tested on: PAD
# Outline: as §1
# [20] = tested on: PC15
# Outline: as §1
# Potency is read from the fitted curve at half-maximal effect.
Compound,Potency [1],Potency [2],Potency [3],Potency [4],Potency [5],Potency [6],Potency [7],Potency [8],Potency [9],Potency [10],Potency [11],Potency [12],Potency [13],Potency [14],Potency [15],Potency [16],Potency [17],Potency [18],Potency [19],Potency [20]
Clc1ccc(C2(Cn3cncn3)OCCO2)c(Cl)c1,inactive,inactive,inactive,inactive,inactive,inactive,inactive,inactive,inactive,inactive,inactive,inactive,inactive,inactive,inactive,inactive,inactive,inactive,inactive,inactive
CCCCCl,inactive,inactive,inactive,inactive,inactive,inactive,inactive,inactive,inactive,inactive,inactive,inactive,inactive,inactive,,inactive,inactive,inactive,inactive,inactive
CCC1(CC)C(=O)NC(=O)N(C)C1=O,inactive,inactive,inactive,inactive,inactive,inactive,,inactive,inactive,inactive,inactive,inactive,inactive,inactive,inactive,inactive,inactive,inactive,inactive,inactive
C=CCN1CC[C@]23c4c5ccc(O)c4O[C@H]2[C@@H](O)C=C[C@H]3[C@H]1C5,inactive,inactive,inactive,inactive,inactive,inactive,inactive,inactive,inactive,inactive,inactive,inactive,inactive,inactive,inactive,inactive,inactive,inactive,inactive,inactive
C[C@H]1CC[C@@H]2[C@@H](C)[C@H]3[C@H](C[C@H]4[C@@H]5CC=C6CC(O[C@@H]7O[C@H](CO)[C@H](O)[C@H](O[C@@H]8O[C@H](CO)[C@@H](O)[C@H](O)[C@H]8O)[C@H]7O[C@H]7O[C@@H](C)[C@H](O)[C@@H](O)[C@H]7O)CC[C@]6(C)[C@H]5CC[C@]34C)N2C1 (stereo not given in full),inactive,inactive,inactive,inactive,inactive,inactive,inactive,inactive,inactive,inactive,inactive,inactive,inactive,inactive,inactive,inactive,inactive,inactive,inactive,inactive
CCC(N)Cc1c[nH]c2ccccc12 (stereo not given),inactive,inactive,inactive,inactive,inactive,inactive,inactive,inactive,inactive,inactive,inactive,inactive,inactive,inactive,inactive,inactive,inactive,inactive,inactive,inactive
C#CC(C)(O)CC (stereo not given),inactive,inactive,inactive,inactive,inactive,inactive,inactive,inactive,inactive,inactive,inactive,inactive,inactive,inactive,inactive,inactive,inactive,inactive,inactive,inactive
CCCCCCCCOC(=O)c1ccccc1C(=O)OCCCCCCCC,inactive,inactive,inactive,inactive,inactive,inactive,inactive,inactive,inactive,inactive,inactive,inactive,inactive,,inactive,inactive,,inactive,inactive,inactive
Clc1ccccc1Cl,inactive,inactive,inactive,inactive,inactive,inactive,inactive,inactive,inactive,inactive,inactive,inactive,inactive,inactive,inactive,inactive,inactive,inactive,inactive,inactive
O=S(=O)(O)c1cc(O)ccc1O,inactive,inactive,inactive,inactive,inactive,inactive,inactive,inactive,inactive,inactive,inactive,,inactive,inactive,inactive,inactive,inactive,inactive,inactive,inactive
C[N+]1(C)CCCCC1COC(=O)C(O)(c1ccccc1)c1ccccc1 (stereo not given),inactive,inactive,inactive,inactive,inactive,inactive,inactive,inactive,inactive,inactive,inactive,inactive,inactive,inactive,inactive,inactive,,,inactive,inactive
O=C1C2CC=CCC2C(=O)N1SC(Cl)(Cl)Cl (stereo not given),inactive,inactive,inactive,inactive,inactive,inactive,inactive,inactive,inactive,inactive,inactive,inactive,inactive,inactive,inactive,inactive,inactive,inactive,inactive,inactive
CCCC(C)C1(CC)C(=O)NC(=O)NC1=O (stereo not given),inactive,inactive,inactive,inactive,inactive,inactive,inactive,inactive,inactive,inactive,inactive,inactive,inactive,inactive,inactive,inactive,inactive,inactive,inactive,inactive
C[C@]12CCC(=O)C[C@@H]1CC[C@@H]1[C@@H]2CC[C@]2(C)[C@@H](O)CC[C@@H]12,inactive,inactive,inactive,inactive,inactive,inactive,inactive,inactive,inactive,inactive,inactive,inactive,inactive,inactive,inactive,inactive,inactive,inactive,inactive,inactive
C/C(=C\c1csc(C)n1)[C@@H]1C[C@@H]2O[C@]2(C)CCC[C@H](C)[C@H](O)[C@@H](C)C(=O)C(C)(C)[C@@H](O)CC(=O)O1,0.0024 µM (active),0.0027 µM (active),0.0034 µM (active),0.0012 µM (active),0.0032 µM (active),0.0034 µM (active),0.0034 µM (active),0.0048 µM (active),0.0013 µM (active),0.0045 µM (active),,0.0019 µM (active),0.0009 µM (active),0.0018 µM (active),0.0089 µM (active),0.0045 µM (active),0.0035 µM (active),0.0028 µM (active),0.0035 µM (active),
COC([CH2][Hg])CNC(=O)c1ccccc1OCC(=O)O (stereo not given),inactive,inactive,inactive,inactive,inactive,inactive,inactive,inactive,inactive,inactive,inactive,inactive,inactive,inactive,inactive,inactive,inactive,inactive,inactive,inactive
COCC(C)N(C(=O)CCl)c1c(C)csc1C (stereo not given),inactive,inactive,inactive,inactive,inactive,inactive,inactive,,inactive,inactive,inactive,inactive,inactive,,inactive,inactive,inactive,inactive,inactive,inactive
CCC1(c2ccccc2)C(=O)NC(=O)N(C(=O)c2ccccc2)C1=O (stereo not given),inactive,inactive,inactive,inactive,inactive,inactive,,inactive,inactive,inactive,inactive,inactive,inactive,inactive,inactive,inactive,inactive,inactive,inactive,inactive
Clc1ccc(Cl)cc1,inactive,inactive,inactive,inactive,inactive,inactive,inactive,inactive,inactive,inactive,inactive,inactive,inactive,inactive,inactive,inactive,inactive,inactive,inactive,inactive
CCOP(=O)(OCC)O/C(=C/Cl)c1ccc(Cl)cc1Cl,inactive,inactive,inactive,,inactive,,,,inactive,inactive,inactive,,inactive,,inactive,inactive,,,inactive,inactive
O=c1c2ccccc2[se]n1-c1ccccc1,inactive,inactive,inactive,,,,,inactive,,,inactive,,inactive,,inactive,,,,,
OC(c1ccccc1)(c1ccccc1)C1CN2CCC1CC2 (stereo not given),inactive,inactive,inactive,,inactive,,3.79 µM (active),,,,inactive,,inactive,,inactive,inactive,inactive,inactive,,
c1ccc(C2(N3CCCC3)CCCCC2)cc1,,,,10.7 µM (active),10 µM (active),12 µM (active),15.1 µM (active),,12.6 µM (active),,,12 µM (active),,,inactive,12.6 µM (active),5.62 µM (active),inactive,,
CCC(=O)O[C@@](Cc1ccccc1)(c1ccccc1)[C@@H](C)CN(C)C,inactive,inactive,inactive,inactive,inactive,,,,,inactive,inactive,,inactive,,inactive,,,inactive,inactive,
C[C@H]1CCC[C@H](O)CCCCCc2cc(O)cc(O)c2C(=O)O1,inactive,inactive,inactive,inactive,inactive,,,inactive,inactive,,inactive,,inactive,,inactive,,inactive,,inactive,inactive
Oc1cccc[c]1[Hg][Cl],,12 µM (active),9.53 µM (active),,5.62 µM (active),4.78 µM (active),5.36 µM (active),9.53 µM (active),2.51 µM (active),3.55 µM (active),10 µM (active),4.26 µM (active),10 µM (active),5.01 µM (active),12.6 µM (active),5.01 µM (active),6.31 µM (active),5.01 µM (active),5.62 µM (active),10 µM (active)

# Source: PubChem BioAssay (NCATS)
